# EBV LMP1 NFkB: EBV LMP1-driven NF-kappaB luciferase reporter inhibitors, primary screen, cell-based, luminescence, single point. LMP1-induced NF-kappaB luciferase reporter cells. inhibition, % at 12.5 µM. hit rate 0.69% among 350,000. AID 504558, 2011; in the data active = inhibition above about 41%; inconclusive = no clear call, values can overlap the other calls;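 note: 0% = neutral control wells and 100% = reference inhibitor control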
# TROY signal inh: inhibitors of TROY-driven NF-kB signaling, primary screen, Q293 LMP1-TROYcd cells, NF-kB luciferase, uHTS; Q293 LMP1-TROYcd NF-kB luciferase reporter, 4 h; inhibition, % at 10 µM; hit rate 0.98% among 360,000; AID 1347056, 2019;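 active = compounds whose plate-normalised and pattern-corrected inhibition of the luciferase reporter signal at the single screening dose is 50% or more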
# PAX8 inh HTS: inhibitors of PAX8-driven TPO luciferase reporter, primary screen, RMG-I cells, single concentration | inhibition, % at 12.6 µM | hit rate 1.2% among 360,000 | SteadyGlo, 24 h;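 active = mean replicate inhibition at least 60% with every replicate also reaching 60%; inconclusive = only one of the two criteria is met; inactive = mean below 60% and not all replicates reaching 60%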;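 note: luciferase light reporting Pax8 driven TPO promoter activity; plate controls were median of neutral control wells for no effect and mitoxantrone controls for full effect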
# LGR2 inh: inhibitors of bursicon-induced LGR2 CRE-luciferase signal, primary screen, cell-based, HEK293, CRE-luciferase reporter, bursicon stimulation | inhibition, % at 9.99 µM | hit rate 0.35% among 380,000 | bursicon-stimulated, 4 h | AID 720647, 2013;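 active = drop in luminescence signal, shown as inhibition above about 50% in the replicate tests, limit read from the data, passing the limit was not always enough; inconclusive = probably only some replicates passing the limit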;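 note: agonist challenge used bursicon conditioned medium at about half maximal strength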
# EWS-Fli block: EWS/Fli-driven NR0B1 reporter inhibitors, primary screen, A673 cells, NR0B1 luciferase, luminescence, MLPCN library | viability-normalised | inhibition, % at 12.6 µM | hit rate 0.67% among 350,000 | AID 651661, 2012;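 active = mean inhibition of at least 50% after viability correction, with every replicate also passing that limit; inconclusive = mean reaches 50% but only one of two replicates passes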;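 note: firefly luciferase signal divided by Alamar Blue viability fluorescence both relative to DMSO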
# TWEAK-Fn14 inh: inhibitors of TWEAK-Fn14 signaling, primary screen, luciferase reporter cells, uHTS. TWEAK-stimulated Fn14 reporter cells, luciferase luminescence, 8 h. inhibition, % at 10 µM. hit rate 2% among 360,000. AID 1159606, 2016; in the data active = inhibition above about 50%
# * hit, by the source's call; ? = inconclusive; . = no result shown. Sampled rows, rich in hits. Any-hit rate of the full collection: about 3.2%.
SMILES,EBV LMP1 NFkB,TROY signal inh,PAX8 inh HTS,LGR2 inh,EWS-Fli block,TWEAK-Fn14 inh
COc1cc(OC)cc(-c2c(C#Cc3ccsc3)c3cc(-c4cc(OC)c(OC)c(OC)c4)ccc3n2C)c1,89*,-29,16,48,6,-33
Cc1cc(/C=N/Nc2ncnc(N)c2[N+](=O)[O-])c(C)n1-c1ccccc1,78*,83*,62*,79*,83*,98*
Fc1cccc(Cc2c(-c3ccco3)nc3c4ccccc4ccn23)c1,.,7,-105,-100,-107,51*
COc1ccc(S(=O)(=O)N(C)C[C@H]2OCCCC[C@@H](C)Oc3ccc(NS(=O)(=O)c4c(C)noc4C)cc3C(=O)N([C@H](C)CO)C[C@H]2C)cc1,.,.,77*,8,6,.
O=C(CCC(=O)c1ccccc1)NCCc1c[nH]c2ccccc12,-2,-16,122*,1,10,-23
C[C@@H]1CN([C@H](C)CO)C(=O)c2cc(NC(=O)Nc3cccc4ccccc34)ccc2O[C@@H](C)CCCCO[C@H]1CN(C)Cc1ccc2c(c1)OCO2,.,.,69*,4,?,.
CC(C)NC(=O)N(C)C[C@@H]1Oc2ccc(NS(=O)(=O)c3cn(C)cn3)cc2CC(=O)N([C@H](C)CO)C[C@H]1C,.,.,0,13,-12,.
COc1ccc(/C=C2/SC(=S)N(CCCC(=O)Nc3ccc(O)cc3)C2=O)cc1OC,21,17,.,11,17,25
CCc1c(C2(O)CCCCC2)[nH]c2ccc(C(F)(F)F)cc12,-9,56*,8,4,-17,16
C[C@@H]1CN([C@@H](C)CO)C(=O)c2cc(NC(=O)Cc3ccccc3)ccc2O[C@@H]1CN(C)Cc1ccncc1,.,.,9,-3,3,.
CC(C)=CCNc1ncnc2c1c(C#N)cn2C1OC(CO)C(O)C1O (configuration not stated),-30,4,87*,28,33,-2
COc1ccc(CN(C)C[C@H]2Oc3ccc(NC(=O)Nc4ccc5c(c4)OCO5)cc3CC(=O)N([C@H](C)CO)C[C@H]2C)cc1,.,.,103*,-2,-15,.
COc1ccc(C(=O)N=c2nc3ccccn3s2)cc1,64*,79*,19,.,.,97*
CC(=O)N(Cc1ccc(F)cc1)C1=C(NCCc2ccccc2)C(=O)c2ccccc2C1=O,76*,66*,105*,.,.,82*
O=C1N[C@@H](Cc2ccccc2)C(=O)N2[C@@H]1C[C@@H](C(=O)NCc1ccc(F)cc1)[C@H]2c1ccc(O)cc1,.,.,13,.,-6,.
COc1ccc(-c2cnc3c(NC=O)cc(-c4cccc(NS(C)(=O)=O)c4)cn23)cc1OC,.,16,112*,-3,48,25
c1ccc(CN2CCN(c3ncccn3)CC2)cc1,2,2,-34,-5,-6,8
O=C(CNc1cccc([N+](=O)[O-])c1)N/N=C/c1ccc([N+](=O)[O-])o1,-11,-5,49,.,26,16
Cc1ccc(S(=O)(=O)NCCc2cc3ccc(C)c(C)c3[nH]c2=O)cc1,7,-6,-1,14,-1,3
CCOC(=O)c1ccc(NC(=O)CSc2nc(C)cc(=O)[nH]2)cc1,1,-3,.,.,.,3
CN1C(=O)c2cc(NC(=O)Nc3ccccc3F)ccc2OC[C@@H]2O[C@@H](CC(=O)NCCc3ccncc3)CC[C@@H]21,.,.,3,-22,-2,.
O=C(NC(=S)Nc1ccc(S(=O)(=O)N2CCCCC2)cc1)c1cccs1,1,-10,23,4,16,4
CC(=O)Oc1ccc(/C=C2/CCc3ccccc3C2=O)cc1,3,61*,-40,55*,74*,88*
O=C(O)[C@@H]1[C@H]2C[C@H]3c4[nH]c5ccccc5c4CCN3C[C@@H]2CC[C@@H]1O,65*,12,14,-5,-2,-8
C[C@H](CO)N1C[C@H](C)[C@@H](CN(C)C(=O)Cc2ccccc2)Oc2cc(C#Cc3ccccc3F)ccc2S1(=O)=O,.,.,74*,18,34,.
SMILES,EBV LMP1 NFkB,TROY signal inh,PAX8 inh HTS,LGR2 inh,EWS-Fli block,TWEAK-Fn14 inh
CCN(CC(=O)NCc1ccc(F)cc1)CC(=O)Nc1ccc(Br)cc1F,1,9,7,4,5,-24
CCOC(=O)COc1ncn(-c2ccccc2)n1,-12,-33,.,.,.,-27
O=C(C[C@H]1C[C@H]2c3cc(NC(=O)C4CCOCC4)ccc3O[C@H]2[C@@H](CO)O1)NCc1cc(F)ccc1F,.,.,-23,15,-12,.
COc1cc(C(=O)NC2CCCc3ccccc32)cc(OC)c1C (configuration not stated),6,-9,5,6,10,-1
COc1cc(-n2c(N)c(C(=O)NCc3ccco3)c3nc4ccccc4nc32)cc(OC)c1OC,-7,-17,16,-4,3,-3
CC(C)(C)c1ccc(NC(=O)COc2ccc(-n3ccnc3)cc2)cc1,-1,75*,.,.,.,93*
O=C(Nc1ccccc1F)N1CC(=O)N2[C@H](C1)[C@H](c1ccc(C#CC3CC3)cc1)[C@@H]2CO,.,.,16,1,-5,.
CCN1/C(=C/c2ccc3cc(C)ccc3[n+]2CC)Sc2cc(C)c(C)cc21,11,29,88*,14,73*,45
COc1ccccc1-c1cc(C(F)(F)F)nc(S(=O)(=O)CCCC(=O)Nc2cccnc2Cl)n1,-24,62*,30,.,20,82*
CC(=O)NC1C(OCc2cccc(Br)c2)OC(COC(C)=O)C(OC(C)=O)C1OC(C)=O (configuration not stated),9,8,-2,28,8,-13
C[C@H](CO)N1C[C@H](C)[C@@H](CN(C)C(=O)c2ccccc2F)Oc2ncc(-c3ccccc3)cc2C1=O,.,.,-25,-2,7,.
Cc1ccc2[nH]c3c(N4CCN(Cc5ccccc5)CC4)ncnc3c2c1,58*,55*,.,.,.,103*
CCCCC(=O)N/N=C/c1ccc(Sc2cccc3cccnc23)o1,-4,-9,.,.,.,107*
COc1cc2c(cc1OC)CN(C(=O)[C@@H]1[C@H]3C(=O)O[C@H](c4ccccc4)[C@H](c4ccccc4)N3[C@H](c3ccc(OCCO)cc3)[C@@]13C(=O)Nc1ccc(C#CCNC(N)=O)cc13)CC2,.,.,-7,.,-5,.
CCCN(C)C[C@H]1OCCCC[C@H](C)Oc2ccc(NS(=O)(=O)c3ccc(F)cc3)cc2C(=O)N([C@@H](C)CO)C[C@@H]1C,.,.,69*,1,-2,.
O=S(=O)(c1ccccc1)N1CCN(Cc2cccc(Cl)c2)CC1,-2,21,-9,.,.,79*
COc1ccc(CN(C)C[C@H]2OCCCC[C@@H](C)Oc3ccc(NC(=O)Nc4ccc(C(F)(F)F)cc4)cc3C(=O)N([C@@H](C)CO)C[C@@H]2C)cc1,.,.,30,.,66*,.
C[C@H]1CN([C@@H](C)CO)C(=O)Cc2cc(NC(=O)CCN3CCOCC3)ccc2O[C@H]1CN(C)Cc1ccc(C(=O)Nc2ccccc2N)cc1,.,.,7,-10,.,.
